# High-throughput results: PubChem, several laboratories
# In the library only some 4.6% were active in any assay of this set; here they are far more common.
# CF NFkB inh – inhibitors of PAF-induced NF-kB signaling, primary screen, cell-based, GFP fluorescence, uHTS; KKLEB NF-kB-GFP reporter, GFP fluorescence overnight; inhibition, % at 5 µM; actives 0.86% (n = 360,000); AID 588850, 2011;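 active means at least 50% inhibition at 5 µM, scaled per plate between neutral and stimulator controls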;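 further: PAF is a Pseudomonas aeruginosa culture filtrate used as stimulus; plate controls were PAF-stimulated DMSO wells for no effect and unstimulated DMSO wells for full effect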
# Mdm2-MdmX inh – inhibitors of human Mdm2-MdmX association, primary screen, cell-based, luminescence, split luciferase, SaOS-2, uHTS; Protein Mdm4 (Homo sapiens) + E3 ubiquitin-protein ligase Mdm2 (Homo sapiens), …; SaOS-2 split-luciferase Mdm2/MdmX complementation; inhibition, % at 8 µM; actives 3% (n = 330,000); AID 485346, 2010;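 active means inhibition of at least 50% at 8 µM in the primary screen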
# Target sequence (O15151 whole entry, looked up): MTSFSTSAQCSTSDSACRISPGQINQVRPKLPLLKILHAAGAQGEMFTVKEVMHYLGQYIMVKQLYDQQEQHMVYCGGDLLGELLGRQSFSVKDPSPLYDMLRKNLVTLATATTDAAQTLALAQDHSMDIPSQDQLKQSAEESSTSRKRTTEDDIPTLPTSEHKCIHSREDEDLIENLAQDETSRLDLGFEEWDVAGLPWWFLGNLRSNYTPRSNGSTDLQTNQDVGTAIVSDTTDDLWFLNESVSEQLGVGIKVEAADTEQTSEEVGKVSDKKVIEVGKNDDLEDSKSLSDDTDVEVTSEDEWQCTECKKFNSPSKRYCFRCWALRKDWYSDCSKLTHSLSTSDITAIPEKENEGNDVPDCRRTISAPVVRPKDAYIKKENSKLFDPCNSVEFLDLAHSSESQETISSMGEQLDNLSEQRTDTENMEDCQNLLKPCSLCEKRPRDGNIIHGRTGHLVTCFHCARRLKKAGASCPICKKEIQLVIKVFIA
# Target sequence (Q00987 whole entry, looked up): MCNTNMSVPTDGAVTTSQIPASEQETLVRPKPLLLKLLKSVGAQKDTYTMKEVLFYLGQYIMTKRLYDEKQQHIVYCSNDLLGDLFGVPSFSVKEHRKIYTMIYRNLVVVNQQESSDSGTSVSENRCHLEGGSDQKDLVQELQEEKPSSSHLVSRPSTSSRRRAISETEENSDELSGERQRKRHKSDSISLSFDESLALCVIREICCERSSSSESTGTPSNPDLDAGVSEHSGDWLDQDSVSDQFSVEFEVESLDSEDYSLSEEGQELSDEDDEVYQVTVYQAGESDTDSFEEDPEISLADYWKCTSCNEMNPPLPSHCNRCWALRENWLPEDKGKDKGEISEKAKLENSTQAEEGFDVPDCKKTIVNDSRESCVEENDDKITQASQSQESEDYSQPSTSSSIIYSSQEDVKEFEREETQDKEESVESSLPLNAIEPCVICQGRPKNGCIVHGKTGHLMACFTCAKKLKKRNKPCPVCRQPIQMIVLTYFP
# HIF-2a block – HIF-2a reporter inhibitors, primary screen, luminescence, 786-0 RCC cells. 786-0 RCC cells HIF-2a reporter, luciferase luminescence, overnight. inhibition, % at 18.8 µM. actives 0.72% (n = 360,000). AID 624352, 2012;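 active means inhibition of the luminescence signal of 40% or more relative to plate controls, in a single-dose primary screen at 18.75 µM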
# Peg3 promoter – Peg3 promoter-driven luciferase inhibitors, primary screen, cell-based, HeLa, luciferase luminescence; actives 1.7% (n = 360,000); HeLa PEG-Prom luciferase reporter, overnight; inhibition, % at 20 µM;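 active means inhibition of at least 50% at 20 µM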
# KKLEB tox – cytotoxicity in KKLEB CF airway cells, primary screen, cytotoxicity control for CF NF-kB inhibitor project, cell-based, uHTS, fluorescence assay plates; KKLEB CF airway cells viability, ATPlite luminescence, overnight; active compounds read low; cells stimulated with P. aeruginosa culture filtrate; activity change (cytotoxicity), % at 5 µM; actives 0.36% (n = 360,000); AID 602141, 2011;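 active means corrected activity change at or below -50% at 5 µM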
# ABHD5-PLIN5 inh – ABHD5-PLIN5 interaction inhibitors, primary screen, cell lysate, split luciferase complementation, luminescence | inhibition, % at 4 µM | Perilipin-5 (Homo sapiens) + 1-acylglycerol-3-phosphate O-acyltransferase ABHD5 (Homo … | Split G. princeps luciferase complementation, 4 h | actives 0.78% (n = 360,000);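 active means inhibition above the mean inhibition across every tested compound plus 3 SD, cut at about 22% in these data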;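 further: 0% = DMSO only wells and the 100% control is not disclosed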
# HIF-2a inh conf – HIF-2a reporter inhibitor retest, confirmation, luminescence, 786-0 RCC cells. shares compounds with HIF-2a block. HIF-2a luciferase reporter luminescence, overnight. inhibition, % at 18.8 µM. actives 56% (n = 1,800);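 active means mean inhibition across four replicates of at least 40 percent at the single tested concentration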
# HIF-1a cs – HIF-1a luciferase reporter signal reduction – MiaPaCa-2 cells, single concentration, counter-screen for HIF-2a inhibitor project, confirmation; MiaPaCa-2 HIF-1a luciferase reporter, desferoxamine, overnight; inhibition, % at 18.8 µM; AID 651589, 2012; shares compounds with HIF-2a block; actives 72% (n = 1,800);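 active means mean inhibition of the reporter signal across four replicates at the single tested dose of 50% or more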
# Starred values were filed as active, the others as inactive; . = no result given.
SMILES,CF NFkB inh,Mdm2-MdmX inh,HIF-2a block,Peg3 promoter,KKLEB tox,ABHD5-PLIN5 inh,HIF-2a inh conf,HIF-1a cs
O=[N+]([O-])c1cc(S(=O)(=O)N2CCCCCC2)ccc1F,51.1*,.,94.2*,101.5*,-25.5,4.0,87.3*,104.8*
O=[N+]([O-])c1cccc(-c2nc3ccc([N+](=O)[O-])cc3[nH]2)c1,-84.6,16.6,-278.2,-161.1,2.9,0.0,.,.
COCCNC(=O)[C@H](CSCc1ccccc1)N1Cc2ccccc2C1=O,3.0,5.8,48.1*,10.5,-3.3,-6.8,14.2,-6.1
COc1ccccc1Cc1c(-c2ccc(C)cc2)nc2cc(C)c(Br)c(C)n12,.,.,-151.3,.,.,-13.6,.,.
COc1ccccc1N1C(=O)C=C(Sc2nc(C)cc(C)n2)C1=O,-4.7,-5.4,57.7*,87.0*,5.5,10.7,62.8*,-12.6
CC(=O)Nc1ccc(NC(=O)c2sc3nc4n(c(=O)c3c2C)CCCCC4)cc1,-2.6,-9.1,79.9*,24.9,-3.6,-6.9,89.6*,90.0*
CCc1ccc(-c2nc(CSCC(=O)NCc3ccco3)c(C)o2)cc1,-9.5,.,40.5*,13.7,-4.8,2.0,43.9*,38.5
Cc1c(C(=O)N(CC(C)C)c2c(N)n(Cc3ccccc3)c(=O)[nH]c2=O)sc2nc3n(c(=O)c12)CCC3,-9.7,-21.8,1.3,6.5,10.2,-2.5,.,.
CCCn1ncc(CN2CCC(CO)(CC3CCCCO3)CC2)c1C (stereo not drawn),6.6,-4.0,40.0*,-2.6,-18.3,2.7,4.8,3.5
CC(SC#N)C(=O)C12CC3CC(CC(C3)C1)C2 (stereo not drawn),43.9,41.1,46.1*,35.8,-22.0,-5.5,23.8,12.1
CCOC(=O)CSCc1nc(-c2ccc(Cl)cc2)oc1C,2.4,-33.0,50.5*,1.9,0.9,0.9,54.1*,44.1
Cc1ccc(SCc2cc(=O)[nH]c(Nc3nc(C)c4ccc(C)cc4n3)n2)cc1,4.9,31.2,19.2,12.9,-16.4,0.9,.,.
COc1cc(NCCCC(C)N)c2ncccc2c1 (stereo not drawn),-12.2,.,83.8*,44.7,-9.7,-8.3,18.9,90.1*
CCOC(=O)Cc1csc(NC(=S)NC(=O)c2ccc([N+](=O)[O-])cc2)n1,15.1,31.8,62.8*,9.3,7.9,-1.0,71.4*,-13.5
O=C(O)c1ccc(Cl)c(S(=O)(=O)N2CCCC2)c1,-7.7,4.1,41.4*,8.2,5.6,4.7,1.4,1.4
Cn1cc(C(C[N+](=O)[O-])c2ccccc2)c2ccccc21 (stereo not drawn),3.3,49.5,95.7*,26.8,-6.7,2.6,4.5,28.8
CC1CCCN(CC(=O)Nc2ccc(S(=O)(=O)N3C(C)CCCC3C)cc2)C1 (stereo not drawn),7.7,.,12.7,12.1,9.6,-5.4,.,.
CCNC(=O)NC(=O)C(C)OC(=O)CCCSc1nc2ccccc2s1 (stereo not drawn),-22.7,17.3,68.4*,13.7,-2.9,-0.5,86.2*,68.4*
CCOC(=O)N1CCC(=NNC(N)=O)C1,4.2,.,-6.5,-12.0,-0.5,2.4,.,.
Cc1ccc(CNC(=S)NC2CCC(C(C)(C)C)CC2)cc1 (stereo not drawn),35.2,23.3,-2.1,12.8,-11.1,-2.9,.,.
COC(=O)[C@]12CCCCC=C1N(Cc1ccco1)C(=O)[C@H](CC(=O)NCCC(C)C)C2,.,.,9.3,.,.,11.4,.,.
CCOC(=O)N1CCN(CC(=O)Nc2ccccc2C(=O)Nc2ccccc2)CC1,-35.8,20.0,8.6,27.4,-9.3,0.7,.,.
CC1(C(=O)NS(=O)(=O)c2ccc(Cl)s2)CCN1C(=O)CCc1ccccc1 (stereo not drawn),-2.5,.,-3.8,-1.5,5.0,-8.4,.,.
CCCn1c(=N)n(CC(=O)c2ccc(OCC(=O)OC)cc2)c2ccccc21,-4.1,28.3,46.7*,6.1,-14.9,9.6,2.6,4.1
CCOC(=O)c1nnc(-c2ccccc2)nc1Sc1ccccc1Cl,31.4,38.4,62.9*,50.6*,-6.2,1.4,10.7,91.5*
SMILES,CF NFkB inh,Mdm2-MdmX inh,HIF-2a block,Peg3 promoter,KKLEB tox,ABHD5-PLIN5 inh,HIF-2a inh conf,HIF-1a cs
CCOC(=O)C1CCCN(C(=O)CCc2nnc(-c3ccc(C(C)=O)s3)o2)C1 (stereo not drawn),-7.2,-86.5,-251.6,-376.5,4.1,4.1,.,.
COCCN(CCOC)C(=O)CSc1ccc(S(=O)(=O)N2CCN(C)CC2)cn1,-13.4,-7.7,2.0,14.1,5.2,7.6,.,.
CCOc1ccccc1CNC(=O)Cn1nc(C)c2c(C)n(-c3ccc(C)cc3)nc2c1=O,-0.7,15.7,8.3,22.5,0.2,3.2,.,.
CCN(CCO)c1ccc(Nc2cc(-c3ccc(-c4ccccc4)cc3)ncn2)cc1,-17.4,.,-23.7,-2.8,4.2,-1.2,.,.
CC(C)(C)c1ccc(Cn2nnc3c(=O)[nH]c(C4CCCN(C(=O)c5cccs5)C4)nc32)cc1 (stereo not drawn),-1.8,22.9,42.5*,39.1,5.0,3.2,13.9,84.1*
CN(C)c1ccc(/C=N/Nc2nncc3ccccc23)cc1,-38.8,.,-190.1,-96.1,-11.5,3.8,.,.
C=C1CC(COc2cc(=O)oc3ccccc23)(c2ccccc2)OC1=O (stereo not drawn),97.8*,.,90.1*,105.5*,-104.3*,-7.4,57.1*,106.0*
Cc1ccc(-c2nnn3c2nc(NC(C)C)c2ccccc23)cc1,16.8,32.0,-44.5,-4.8,-10.3,-1.7,.,.
CCc1ccc(NC(=O)CCn2c(=O)c3cccn3c3ccccc32)cc1,-27.2,38.0,4.5,22.7,-8.2,-16.2,.,.
Cc1ccc(S(=O)(=O)N(C)C)cc1NC(=O)CN1C(=O)NC2(CCCCCCC2)C1=O,18.5,11.0,14.3,12.4,4.7,5.4,.,.
Oc1ccc(NCc2cccs2)cc1,14.3,28.9,57.2*,5.9,2.3,-36.3,25.5,78.0*
